# An excerpt weighted towards active compounds, which were near 18% of everything screened.
# IL-1B inflam inh – inhibitors of inflammasome signaling (IL-1 beta secretion). THP-1 LPS/ATP IL-1B secretion, AlphaLISA, 16 h; hits give low values. activity change, % at 57.5 µM. 4.7% of 360,000 active; in the data active means activity change below about -50%; inconclusive means mostly about -30% to -49%
#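 THP-1 cells pretreated 1 hr with compounds (up to 57.5 uM final), then stimulated with LPS (250 ng/mL final) plus ATP (1.25 mM final); secreted IL-1B measured by AlphaLISA after 16 hr, decreased signal indicating inhibition.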
# CtBP-E1A inh – inhibitors of CtBP/E1A interaction. AlphaScreen GST-E1A/His-CtBP binding, 1536-well; hits give low values. activity change, % (concentration not given with the values). 0.49% of 340,000 active; in the data active means activity change below about -65%; inconclusive means mostly about -30% to -63%
#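 Homogeneous bead-based format: GST-tagged E1A captured on glutathione donor beads, His-tagged CtBP on nickel acceptor beads; compounds precede bead addition by 2 h at 37 °C.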
# Six1-Eya2 blk – inhibitors of human Six1/Eya2 interaction; AlphaScreen GST-Six1/His-Eya2 binding, biochemical; hits give low values; activity change, % (no concentration beside the values); 0.56% of 360,000 active; in the data active means activity change below about -65%; inconclusive means mostly about -30% to -63%
# Target sequence (O00167 whole entry, looked up): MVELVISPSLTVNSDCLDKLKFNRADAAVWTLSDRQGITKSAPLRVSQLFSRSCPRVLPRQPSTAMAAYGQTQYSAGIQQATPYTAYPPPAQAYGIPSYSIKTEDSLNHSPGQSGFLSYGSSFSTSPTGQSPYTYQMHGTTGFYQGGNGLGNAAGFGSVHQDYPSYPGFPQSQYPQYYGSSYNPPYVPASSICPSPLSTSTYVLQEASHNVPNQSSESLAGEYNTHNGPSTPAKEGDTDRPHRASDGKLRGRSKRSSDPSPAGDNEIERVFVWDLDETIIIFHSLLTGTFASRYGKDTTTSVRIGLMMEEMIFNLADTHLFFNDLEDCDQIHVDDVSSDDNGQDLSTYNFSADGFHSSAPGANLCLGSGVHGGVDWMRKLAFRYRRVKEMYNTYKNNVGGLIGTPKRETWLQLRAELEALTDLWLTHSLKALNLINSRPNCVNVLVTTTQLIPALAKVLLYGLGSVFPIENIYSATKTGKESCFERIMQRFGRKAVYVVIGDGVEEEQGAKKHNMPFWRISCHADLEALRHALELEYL
# Target sequence (Q15475 whole entry, looked up): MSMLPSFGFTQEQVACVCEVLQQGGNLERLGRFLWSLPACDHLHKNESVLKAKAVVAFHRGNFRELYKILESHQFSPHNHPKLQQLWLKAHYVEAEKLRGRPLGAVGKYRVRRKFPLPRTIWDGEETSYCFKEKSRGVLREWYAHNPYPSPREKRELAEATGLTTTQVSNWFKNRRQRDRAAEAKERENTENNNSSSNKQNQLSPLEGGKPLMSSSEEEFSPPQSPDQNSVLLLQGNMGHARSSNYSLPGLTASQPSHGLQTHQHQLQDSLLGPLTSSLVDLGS
#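 GST-Six1 + His-Eya2 (5X stock: 250/500 nM); Tris pH 8.0, 300 mM NaCl, 0.05% BSA, 0.02% Tween 20; GSH donor/Ni acceptor beads; 1 h 37 °C dark; AlphaScreen readout.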
# TDP1 cell noCPT – qHTS for Inhibitors of human tyrosyl-DNA phosphodiesterase 1 (TDP1): qHTS in cells in absence of CPT | DT40 Tdp1-/- hTDP1 cells, no CPT, ATP luminescence, 48 h | Potency, µM (top dose mostly 46.2 µM), without a hit: top-dose activity change, negative = growth inhibition, hits mostly inhibitors | 15% of 420,000 active | AID 686978, 2013; further: potency means the concentration at half of the fitted maximal effect; nearly all actives have a fitted effect of over 55% in size
#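 Growth kinetics read by CellTiter-Glo luminescence after ≥48 hr at 37 °C. Cells: DT40 Tdp1-/- stably carrying human TDP1, 400 per well, compound exposure in the absence of CPT (DMSO vehicle).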
# TDP1 block – blocks human tyrosyl-DNA phosphodiesterase 1 | Q9NUW8 | recombinant TDP1, AlphaScreen DNA substrate cleavage | Potency, µM (top dose mostly 130 µM), for inactives: at the top dose activity change, negative = inhibition, usual class: inhibitors | 0.28% of 350,000 active | AID 485290; further: potency means the concentration at half of the fitted maximal effect; nearly all actives have a fitted effect of over 40% in size
#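 Compounds were preincubated with Tdp1 (1 nM final) for 15 min at room temperature before substrate (15 nM final) started a 5 min reaction; beads (10 ug/ml final) were then added for 10 min before AlphaScreen detection.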
# DT40 TDP1 CPT – growth inhibition of DT40 Tdp1-/-;hTDP1 cells with camptothecin (screen for TDP1 inhibitors); Potency, µM (titrated, usually from 46.2 µM), for the others: at the highest dose activity change, negative = growth inhibition, usual class: inhibitors; 12% of 420,000 active; chicken DT40 Tdp1-/-;hTDP1 cells + 20 nM CPT, ATP luminescence, 48 h; further: potency means the concentration at half of the fitted maximal effect; nearly all actives have a fitted effect of over 55% in size
#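 Chicken DT40 Tdp1-/- cells complemented with human TDP1, 400 cells/well, exposed to compounds plus 20 nM camptothecin for at least 48 h at 37 C; viability read as ATP content by CellTiter-Glo luminescence.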
# Active calls of the source: *; ? = inconclusive; . = not tested or not shown; [ ] = another dose, or the depositor's remark. Unless noted, the call rests on the fitted dose curve; in most records, active means well fitted curve in the direction sought with a large enough effect; inconclusive means small, poorly fitted or top-dose-only effect, or another doubt; inactive means no such curve, though single readings can be large; an effect the other way counts as inactive or inconclusive. On the % scale 0 is the no-effect control and ±100 the full control effect.
SMILES,IL-1B inflam inh,CtBP-E1A inh,Six1-Eya2 blk,TDP1 cell noCPT,TDP1 block,DT40 TDP1 CPT
Cc1cc(C)c2c(N)c(C(=O)Nc3cccc(C)c3C)sc2n1,18,3,11,16µM*,.,?
O=S(=O)(Nc1cccc(C(F)(F)F)c1)c1cnc[nH]1,20,3,1,-20%,7%,0%
COc1ccccc1C(C)NCC(=O)NCc1ccc(C)cc1 (stereo unspecified),11,0,4,-1%,.,12%
Cc1cc(C)cc(NC(=O)CCc2c(C)nc3nc(CNC(=O)c4cccc(F)c4)nn3c2C)c1,.,.,.,?,0%,?
COc1ccc(CCC(=O)NCCS(=O)(=O)N2CCN(c3ccc(F)cc3)CC2)cc1,6,2,3,?,-4%,-4%
CCCNC(=O)c1ccc2snnc2c1,14,-2,-8,-17%,0%[56.1 µM],0%
CCCn1nc(NC(=O)C2CCCO2)c2cc3cccc(C)c3nc21 (stereo unspecified),-1,64,69,15µM*,.,-26%
Cn1nnnc1SCCCNCc1ccccc1OCc1ccc(F)cc1,.,.,.,?,-4%,?
COc1cc(C2NC(=O)NC(c3ccccc3)=C2C(C)=O)cc([N+](=O)[O-])c1O (stereo unspecified),30,5,2,16%,1%,-4%
CSc1nnc(NC(=O)c2nc(S(=O)(=O)Cc3ccccc3)ncc2Cl)s1,-100*,-4,-23,16µM*,6%,12µM*
Cc1ccccc1Cn1c(=O)n(Cc2ccco2)c(=O)c2oc3ccccc3c21,.,.,.,-2%,-8%,2%
O=C(O)CSc1cccc[n+]1[O-],-14,2,5,?,0%,-4%
O=[N+]([O-])c1cc(CN2CCOCC2)c2cccnc2c1O,16,-4,-88*,?,-5%,?
CCN(CC)S(=O)(=O)c1cc(NS(=O)(=O)c2ccccc2)ccc1C,16,3,6,-28%,-1%,16µM*
Cc1cc(C)cc(OCc2cc(=O)n3cc(C)sc3n2)c1,.,.,.,-4%,4%,-3%
CCc1ccc2c(c1)C1(NN=C(c3ccc(C)cc3)S1)C(=O)N2 (stereo unspecified),-100*,-19,-27,8.2µM*,10%,16µM*
CCc1nnc(NC(=O)Cc2ccc(OC)cc2)s1,24,7,7,-4%,-2%,11%
Cc1ccc2nc(SCc3nc(-c4ccccc4C)no3)[nH]c2c1,.,.,.,13µM*,-2%,18µM*
Cc1ccc2oc(=O)c3cnn(CC(=O)N4CCN(c5ccccc5)CC4)c3c2c1,1,4,0,10µM*,-6%,?
CCSC(=O)N(CC)CC(=O)Nc1c(CC)cccc1CC,-13,6,2,-23%,5%,?
CCC(=O)c1c[nH]c(C(=O)NCc2ccccc2OC)c1,17,7,-5,-25%,.,?
CCCCNc1cccc2c1S(=O)(=O)N(CCCC)CC(COCc1ccccc1)O2 (stereo unspecified),2,3,1,16µM*,.,?
c1ccc(C[C@H]2CNCCN2CC2CCCCC2)cc1,-24,0,1,16µM*,-6%,?
O=C(Nc1nc2ccccc2[nH]1)c1ccc(Cl)c(S(=O)(=O)N2CCCC2)c1,-59*,-73*,?,16µM*,12%,18µM*
COC(=O)c1ccccc1NC(=O)c1nn(C)c2c1COc1ccccc1-2,.,.,.,-2%,3%,-5%
CC1CCCCC1NC(=O)c1cccc(S(=O)(=O)N2CCN(C)CC2)c1 (stereo unspecified),11,1,10,1%,-7%[0.505 µM],23%
O=C(CCn1c2c(c3ccccc31)CCCC2)NNC(=O)c1ccc([N+](=O)[O-])cc1,-2,-26,-26,12µM*,6%,21µM*
